The molecules below were run on S. cerevisiae BY4741 (wild-type), vegetative growth in YPD (assay: growth sensitivity score (doubling time z-score vs DMSO controls); higher = slower growth, strongly negative scores also mark growth inhibition (complete suppression), active = hit call of the paper).
Procedure, shortened: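 Rich medium in microtiter plates was seeded with Saccharomyces cerevisiae strains BY4741 and AD1-9 at an OD600 of 0.065, and compounds were added as a 1:100 dilution of DMSO stock. A Tecan GENios reader recorded optical density every 15 min for 24 hours, with eight solvent-only wells in each experiment. Average doubling time was the time to reach a set generation point divided by generation number. The growth sensitivity score was the compound mean minus the solvent-only mean, divided by the solvent-only standard deviation.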
With `O=C(CCCN1CCC(O)(c2ccc(Cl)cc2)CC1)c1ccc(F)cc1` [Haloperidol] (stock concentration (mM, diluted 1:100): 10) the growth sensitivity score was 5.41 (active). `Cc1nc2ccccn2c(=O)c1CCN1CCC(C(=O)c2ccc(F)cc2)CC1` [Pirenperone] (stock concentration (mM, diluted 1:100): 10) was tested, and the growth sensitivity score was -0.59 (inactive). `CN(CCCN1c2ccccc2CCc2ccccc21)CC(=O)c1ccc(Cl)cc1` [Lofepramine] (stock concentration (mM, diluted 1:100): 10) was tested, and the growth sensitivity score was 3.15 (active). For `Nc1nnc(-c2cccc(Cl)c2Cl)c(N)n1` [Lamotrigine] (stock concentration (mM, diluted 1:100): 10.3), the growth sensitivity score was -1.57 (inactive). In the case of `COc1cc2nc(N3CCN(C(=O)c4ccco4)CC3)nc(N)c2cc1OC` [Prazosin] (stock concentration (mM, diluted 1:100): 10), the growth sensitivity score is reported as -0.58 (inactive). For `Cc1c2oc3c(C)ccc(C(=O)N[C@@H]4C(=O)N[C@H](C(C)C)C(=O)N5CCC[C@H]5C(=O)N(C)CC(=O)N(C)[C@@H](C(C)C)C(=O)O[C@@H]4C)c3nc-2c(C(=O)N[C@@H]2C(=O)N[C@H](C(C)C)C(=O)N3CCC[C@H]3C(=O)N(C)CC(=O)N(C)[C@@H](C(C)C)C(=O)O[C@@H]2C)c(N)c1=O` [Dactinomycin] (stock concentration (mM, diluted 1:100): 10), the growth sensitivity score was 1.17 (inactive). In the case of `O=C1[C@H](CC[C@H](O)c2ccc(F)cc2)[C@@H](c2ccc(O)cc2)N1c1ccc(F)cc1` [Ezetimibe] (stock concentration (mM, diluted 1:100): 10), the growth sensitivity score is reported as -0.7 (inactive).

— the supplement of paper PMC3414501
